M1 antag: antagonists of rat M1 muscarinic receptor; B-score at 10 µM; actives 3.4% (n = 64,000); CHO-M1 cells, Fluo-4 calcium, ACh EC80 antagonist mode; hits give low values;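 active = calcium fluorescence response, raw or row-and-column corrected B-score, differing from the plate sample mean either way at a set confidence level, mostly lower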
Target sequence (P08482 whole entry, looked up): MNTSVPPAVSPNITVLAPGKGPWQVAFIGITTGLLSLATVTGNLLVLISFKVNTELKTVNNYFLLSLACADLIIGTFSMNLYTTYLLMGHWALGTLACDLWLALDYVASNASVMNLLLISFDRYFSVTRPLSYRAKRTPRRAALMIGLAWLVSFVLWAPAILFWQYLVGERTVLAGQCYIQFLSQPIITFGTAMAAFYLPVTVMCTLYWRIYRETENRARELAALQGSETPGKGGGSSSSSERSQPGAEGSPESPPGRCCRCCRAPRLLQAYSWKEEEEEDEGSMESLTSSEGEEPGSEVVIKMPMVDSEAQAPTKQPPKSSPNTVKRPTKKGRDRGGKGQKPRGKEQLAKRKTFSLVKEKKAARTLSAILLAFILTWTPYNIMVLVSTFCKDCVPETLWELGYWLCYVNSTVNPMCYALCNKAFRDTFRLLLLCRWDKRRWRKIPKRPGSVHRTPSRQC
PLAP activator: human PLAP activation. actives 1.2% (n = 96,000). P05187. AID 696. activation fold at 20 µM. purified PLAP enzyme, luminescent substrate read-out; hits give high values; in the data active = activation fold above about 2
M1 ag: M1 muscarinic receptor agonism; CHO-M1 cells, Fluo-4 calcium fluorescence, agonist mode; hits give high values; B-score at 10 µM; actives 3% (n = 64,000); AID 626;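 active = fluorescence rise, raw or as B-score row- and column-corrected plate score, outside the 99.7% band of its plate's samples, either direction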
Cav32 inh: human Cav3.2 channel inhibition, primary screen; B-score at 10 µM; AID 449739; Cav3.2-expressing cells, Fluo-4 calcium fluorescence FDSS; hits give low values; actives 4% (n = 100,000);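 active = single-dose well whose peak fluorescence ratio is a statistical outlier from its plate by either plate-standardised score or position-corrected B-score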
The depositor's hits bear a star; · = not tested or not shown. A selection: hits, their analogues and other compounds. The true share with any hit is near 7.6%.

SMILES	M1 antag	PLAP activator	M1 ag	Cav32 inh
COC(=O)Cc1c[nH]c2cccc(OCC(O)CN(Cc3ccc([N+](=O)[O-])cc3)C(C)(C)C)c12 (centres undefined)	·	1.3	·	-6.4*
O=C(CN(c1ccc(Cl)c(Cl)c1)S(=O)(=O)c1ccccc1)N1CCc2ccccc2C1	·	1.2	·	-5.4*
COC(=O)CSc1nnc(CNC(=O)Cc2ccccc2)n1C	0.24	1	0.23	0.28
CCN1CCN(c2ccc(-n3c(C)nc4c(cnn4-c4ccccc4Cl)c3=O)cc2)CC1	-1.6	·	0.19	·
O=C(COC(=O)c1cc2ccccc2o1)c1ccccc1	0.0061	0.9	0.72	-0.6
CCOc1ccccc1NC(=O)CSc1nnc(Cc2cccn2C)n1-c1ccc(F)cc1	0.13	1.5	0.56	-9.3*
O=C(CSc1nnc(-c2cccnc2)n1Cc1ccco1)NCc1ccc2c(c1)OCO2	0.33	1.2	0.072	0.35
CC(C)(C)c1cc(/C=N/NC(=O)Cc2nc3ccccc3[nH]2)cc(C(C)(C)C)c1O	·	2*	·	-7.6*
Cc1ccc(SCC2(O)CCN(S(=O)(=O)c3ccc(Cl)cc3)CC2)cc1	·	·	·	-6.1*
CC(NC(=O)C(CC(=O)OC(C)(C)C)NC(=O)OC(C)(C)C)C(N)=O (centres undefined)	1.4	0.9	-1.2	-0.14
CCCNc1ncnc2nc[nH]c12	0.03	1.3	-0.39	·
COc1ccccc1N1CCN(C(=O)c2ccc(S(=O)(=O)N3CCCCCC3)cc2)CC1	-0.89	1.6	0.24	-0.0089
CCCNC(=S)N1CCC(NC(=O)C2CCCCC2)CC1	·	1.1	·	0.47
CCS(=O)(=O)C(=C(Nc1ccc(OC)cc1)Nc1ccc(OC)cc1)S(=O)(=O)CC	1.2	1	0.63	0.68
Cc1ccc(O)c(-c2cc(C(F)(F)C(F)F)[nH]n2)c1	0.006	2*	3.3	-2.6
O=C(CSc1nc2ccccc2[nH]1)Nc1ccc2c(c1)OCCO2	0.59	1.5	-0.091	-3.9*
Cn1c(=O)[nH]c(=O)c2c1nc(Br)n2Cc1ccccc1F	0.86	0.9	-0.82	0.038
N#CCCN1CCN(S(=O)(=O)c2ccc(S(=O)(=O)N3CCCCCC3)cc2)CC1	-0.094	1	-0.42	0.063
COc1ccccc1CNC(=O)/C=C/c1cc2c(cc1Br)OCO2	·	1.1	·	0.071
COC(=O)c1c(C(=O)OC)c2ccncn2c1Cl	0.43	2.4*	1.8	-0.54
COc1ccc(NC(=S)NCCC(c2ccccc2)c2ccccc2)c(OC)c1	·	1.9	·	-1.6
Cc1cc(/C=N/NC(=O)c2cccs2)c(C)n1-c1ccccc1	·	1.3	·	-7.9*
COC(=O)c1ccc(Oc2nc3ccccc3n3c(C)nnc23)cc1	-0.55	·	3.2	·
CCc1nc2ccccc2c(NC(=O)CN2CCC(C)CC2)c1C	-0.059	1	1.6	-0.053
NC1=NC2(CCC(c3ccccc3)CC2)n2c(nc3ccccc32)N1 (centres undefined)	-0.2	2.8*	0.11	·
SMILES	M1 antag	PLAP activator	M1 ag	Cav32 inh
Cc1c(Cl)c([N+](=O)[O-])nn1CC(=O)NC12CC3CC(CC(C3)C1)C2	·	0.8	·	-3.8*
O=C(CN1CCN(Cc2ccccc2)CC1)Nc1cccc(C(F)(F)F)c1	·	1.7	·	-6.6*
Cc1cccc(NC(=O)Cn2cnc3sc(C)c(S(=O)(=O)N4CCC(C)CC4)c3c2=O)n1	-0.063	·	-0.69	0.00058
O=c1cc(-c2ccccc2)[nH]n1-c1ccc([N+](=O)[O-])cc1	·	0.9	·	-4*
Cc1ccc(S(=O)(=O)Cc2cccc(C(=O)N3CCOCC3)c2)cc1	0.28	1.1	0.59	0.78
O=S(=O)(Nc1cccc(CCc2ccccn2)c1)c1ccc2ccccc2c1	·	1	·	-4.4*
CCOC(=O)C1=C(C)Nc2nc(SCC)[nH]c(=O)c2C1c1ccncc1 (centres undefined)	0.19	1	-0.57	·
COc1ccc(CC(=O)N2N=C(C)CC2(O)c2cccnc2)cc1 (centres undefined)	·	2.1*	·	-0.18
COc1cccc(C(=O)COC(=O)C(C)N2C(=O)C3C4C=CC(C4)C3C2=O)c1 (centres undefined)	·	1.2	·	-0.65
Cn1cc(CC(=O)N2CCN(c3ccccc3F)CC2)c2ccccc21	·	1.6	·	-0.47
CCCCCC(=O)Nc1cccc(C2=NOC3(C2)C[C@@H](C(N)=O)N(C(=O)C2(C)CC2)C3)c1 (some centres undefined)	·	·	·	0.73
O=C(NCc1ccco1)C(c1ccco1)N(CCc1ccccc1)C(=O)Cn1nnc2ccccc21 (centres undefined)	0.36	1	-0.65	-6.2*
CCC(=O)N1CCc2cc(OC)c(OC)cc2C1COc1ccc(C(=O)OC)cc1 (centres undefined)	-0.006	1.5	0.48	-1.5
Cc1ccc(C)c(C(=O)COC(=O)c2ccccc2N2C(=O)C3C4CCC(C4)C3C2=O)c1 (centres undefined)	·	1.1	·	-2.9
COc1ccc(-c2nnc(N3CCC(C)CC3)c3ccccc23)cc1	·	0.9	·	·

Source: PubChem BioAssay
